The values that follow come from paper PMC9911399, “Two distinct binding modes provide the RNA-binding protein RbFox with extraordinary sequence specificity”.

The labels stand for the following.
T1: RBFOX1 RRM RbFoxmut (Fox-RRM*) (Homo sapiens, UniProt Q9NWB1 109-208, R118D;E147R;N151S;E152T)
T1 sequence: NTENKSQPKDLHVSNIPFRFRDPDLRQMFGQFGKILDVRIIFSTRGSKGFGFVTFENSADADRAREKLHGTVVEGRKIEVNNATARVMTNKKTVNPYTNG

B1: ACGUGUG (DNA:RNA)
RNA: GGGAGACCGGAAUUCAGAUUGUCCACGUGUGUUAAAUCCCGUCGUAGCCACCA
DNA 1: CAATCTGAATTCCGGTCTCCC
DNA 2: TGGTGGCTACGACGGGATT
B2: CCCUACC (DNA:RNA)
RNA: B1 RNA with A25C, G27C, G29A, U30C, G31C
DNA 1: CAATCTGAATTCCGGTCTCCC
DNA 2: TGGTGGCTACGACGGGATT
B3: UAUCCCC (DNA:RNA)
RNA: GGGAGACCGGAAUUCAGAUUGUCCUAUCCCCUUAAAUCCCGUCGUAGCCACCA
DNA 1: CAATCTGAATTCCGGTCTCCC
DNA 2: TGGTGGCTACGACGGGATT
B4: AUUUAGC (DNA:RNA)
RNA: B1 RNA with C26U, G27U, G29A, U30G, G31C
DNA 1: CAATCTGAATTCCGGTCTCCC
DNA 2: TGGTGGCTACGACGGGATT
B5: CCCGUAG (DNA:RNA)
RNA: B1 RNA with A25C, G27C, U28G, G29U, U30A
DNA 1: CAATCTGAATTCCGGTCTCCC
DNA 2: TGGTGGCTACGACGGGATT
B6: CCUGGAG (DNA:RNA)
RNA: B1 RNA with A25C, G27U, U28G, U30A
DNA 1: CAATCTGAATTCCGGTCTCCC
DNA 2: TGGTGGCTACGACGGGATT
B7: GCAGUAG (DNA:RNA)
RNA: B1 RNA with A25G, G27A, U28G, G29U, U30A
DNA 1: CAATCTGAATTCCGGTCTCCC
DNA 2: TGGTGGCTACGACGGGATT
B8: CAGGUCU (DNA:RNA)
RNA: B3 RNA with U25C, U27G, C28G, C29U, C31U
DNA 1: CAATCTGAATTCCGGTCTCCC
DNA 2: TGGTGGCTACGACGGGATT
B9: CAUUAAC (DNA:RNA)
RNA: B3 RNA with U25C, C28U, C29A, C30A
DNA 1: CAATCTGAATTCCGGTCTCCC
DNA 2: TGGTGGCTACGACGGGATT
B10: UUCAUGC (DNA:RNA)
RNA: B3 RNA with A26U, U27C, C28A, C29U, C30G
DNA 1: CAATCTGAATTCCGGTCTCCC
DNA 2: TGGTGGCTACGACGGGATT
B11: UGCAUAG (DNA:RNA)
RNA: B1 RNA with A25U, C26G, G27C, U28A, G29U, U30A
DNA 1: CAATCTGAATTCCGGTCTCCC
DNA 2: TGGTGGCTACGACGGGATT
B12: UGCAUAC (DNA:RNA)
RNA: B3 RNA with A26G, U27C, C28A, C29U, C30A
DNA 1: CAATCTGAATTCCGGTCTCCC
DNA 2: TGGTGGCTACGACGGGATT
B13: GUCCUGC (DNA:RNA)
RNA: B3 RNA with U25G, A26U, U27C, C29U, C30G
DNA 1: CAATCTGAATTCCGGTCTCCC
DNA 2: TGGTGGCTACGACGGGATT
B14: UGCAUCG (DNA:RNA)
RNA: B3 RNA with A26G, U27C, C28A, C29U, C31G
DNA 1: CAATCTGAATTCCGGTCTCCC
DNA 2: TGGTGGCTACGACGGGATT
B15: UGCAUUC (DNA:RNA)
RNA: B3 RNA with A26G, U27C, C28A, C29U, C30U
DNA 1: CAATCTGAATTCCGGTCTCCC
DNA 2: TGGTGGCTACGACGGGATT
B16: UGCAUGC (DNA:RNA)
RNA: B3 RNA with A26G, U27C, C28A, C29U, C30G
DNA 1: CAATCTGAATTCCGGTCTCCC
DNA 2: TGGTGGCTACGACGGGATT
B17: UGCACCC (DNA:RNA)
RNA: B3 RNA with A26G, U27C, C28A
DNA 1: CAATCTGAATTCCGGTCTCCC
DNA 2: TGGTGGCTACGACGGGATT
B18: UGCGUCC (DNA:RNA)
RNA: B3 RNA with A26G, U27C, C28G, C29U
DNA 1: CAATCTGAATTCCGGTCTCCC
DNA 2: TGGTGGCTACGACGGGATT
B19: UGCAUUG (DNA:RNA)
RNA: B1 RNA with A25U, C26G, G27C, U28A, G29U
DNA 1: CAATCTGAATTCCGGTCTCCC
DNA 2: TGGTGGCTACGACGGGATT
B20: UGCUGCA (DNA:RNA)
RNA: B1 RNA with A25U, C26G, G27C, U30C, G31A
DNA 1: CAATCTGAATTCCGGTCTCCC
DNA 2: TGGTGGCTACGACGGGATT
B21: UGCAUCC (DNA:RNA)
RNA: B3 RNA with A26G, U27C, C28A, C29U
DNA 1: CAATCTGAATTCCGGTCTCCC
DNA 2: TGGTGGCTACGACGGGATT
B22: AACCCAG (DNA:RNA)
RNA: B3 RNA with U25A, U27C, C30A, C31G
DNA 1: CAATCTGAATTCCGGTCTCCC
DNA 2: TGGTGGCTACGACGGGATT
B23: CCAAUCA (DNA:RNA)
RNA: B1 RNA with A25C, G27A, U28A, G29U, U30C, G31A
DNA 1: CAATCTGAATTCCGGTCTCCC
DNA 2: TGGTGGCTACGACGGGATT
B24: UCAGUGG (DNA:RNA)
RNA: B1 RNA with A25U, G27A, U28G, G29U, U30G
DNA 1: CAATCTGAATTCCGGTCTCCC
DNA 2: TGGTGGCTACGACGGGATT
B25: AGUUGAG (DNA:RNA)
RNA: B1 RNA with C26G, G27U, U30A
DNA 1: CAATCTGAATTCCGGTCTCCC
DNA 2: TGGTGGCTACGACGGGATT
B26: AUAGCCG (DNA:RNA)
RNA: B1 RNA with C26U, G27A, U28G, G29C, U30C
DNA 1: CAATCTGAATTCCGGTCTCCC
DNA 2: TGGTGGCTACGACGGGATT
B27: AAGUGAG (DNA:RNA)
RNA: B1 RNA with C26A, U30A
DNA 1: CAATCTGAATTCCGGTCTCCC
DNA 2: TGGTGGCTACGACGGGATT
B28: UGCAUUA (DNA:RNA)
RNA: B1 RNA with A25U, C26G, G27C, U28A, G29U, G31A
DNA 1: CAATCTGAATTCCGGTCTCCC
DNA 2: TGGTGGCTACGACGGGATT
B29: UGCAUAA (DNA:RNA)
RNA: B3 RNA with A26G, U27C, C28A, C29U, C30A, C31A
DNA 1: CAATCTGAATTCCGGTCTCCC
DNA 2: TGGTGGCTACGACGGGATT
B30: UGCGUGG (DNA:RNA)
RNA: B1 RNA with A25U, C26G, G27C, U28G, G29U, U30G
DNA 1: CAATCTGAATTCCGGTCTCCC
DNA 2: TGGTGGCTACGACGGGATT
B31: UCCUGCA (DNA:RNA)
RNA: B1 RNA with A25U, G27C, U30C, G31A
DNA 1: CAATCTGAATTCCGGTCTCCC
DNA 2: TGGTGGCTACGACGGGATT
B32: UGCAUGA (DNA:RNA)
RNA: B3 RNA with A26G, U27C, C28A, C29U, C30G, C31A
DNA 1: CAATCTGAATTCCGGTCTCCC
DNA 2: TGGTGGCTACGACGGGATT
B33: UGCAUCA (DNA:RNA)
RNA: B3 RNA with A26G, U27C, C28A, C29U, C31A
DNA 1: CAATCTGAATTCCGGTCTCCC
DNA 2: TGGTGGCTACGACGGGATT
B34: UGCCUGG (DNA:RNA)
RNA: B3 RNA with A26G, U27C, C29U, C30G, C31G
DNA 1: CAATCTGAATTCCGGTCTCCC
DNA 2: TGGTGGCTACGACGGGATT
B35: UGCAUGG (DNA:RNA)
RNA: B1 RNA with A25U, C26G, G27C, U28A, G29U, U30G
DNA 1: CAATCTGAATTCCGGTCTCCC
DNA 2: TGGTGGCTACGACGGGATT
B36: UGCGUCA (DNA:RNA)
RNA: B3 RNA with A26G, U27C, C28G, C29U, C31A
DNA 1: CAATCTGAATTCCGGTCTCCC
DNA 2: TGGTGGCTACGACGGGATT

Numbering of substitutions follows the chain as printed; changes in the protein carry UniProt numbers. The full ranking holds about 16,000 sequences; the median of “ka relative to ugcaugu” is about 0.096, and the highest 2% start at about 0.35. Only a selection was taken, and the highest values are over-represented in it overall.

The test has as its target T1, RBFOX1 RRM RbFoxmut (Fox-RRM*). The test is described as follows: EMSA; HiTS-Eq, 1 nM pool, 10 min; buffer printed only for the single-RNA assays: 10 mM Tris pH 7.5, 150 mM NaCl, 3.4 mM EDTA, 0.001% NP-40, 30 C. Conditions: tags: His6 N-terminal (pET28a); label: 5' 32P. In outline: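 A pool of RNA with 7 randomized nucleotides, 5′-radiolabelled and with DNA-annealed flanks, was equilibrated at 1 nM for 10 min in 50 µL with purified RbFox RRM, wild type or mutant, across increasing protein concentrations. Free RNA was separated by 8% native PAGE, excised, reverse-transcribed, barcoded by PCR and sequenced. Relative association constants were obtained from read-count changes of each RNA species versus the control reaction and normalised to the cognate motif.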
Turning to B1, the binding signal was 0.203 KA relative to UGCAUGU.

In the case of B2, the binding signal was 0.0909 KA relative to UGCAUGU.

For B3, the binding signal is 0.0611 KA relative to UGCAUGU.

With B4, the binding signal is 0.134 KA relative to UGCAUGU.

As to B5, the binding signal is 0.101 KA relative to UGCAUGU.

With B6, the binding signal was 0.113 KA relative to UGCAUGU.

For the molecule B7, the binding signal is 0.122 KA relative to UGCAUGU.

As to B8, the binding signal was 0.0783 KA relative to UGCAUGU.

Consider B9, for which the binding signal was 0.113 KA relative to UGCAUGU.

B10: the binding signal was 0.13 KA relative to UGCAUGU.

Regarding B11, the binding signal is 0.146 KA relative to UGCAUGU.

For the molecule B12, the binding signal is 0.161 KA relative to UGCAUGU.

With B13, the binding signal was 0.104 KA relative to UGCAUGU.

Take B14: the binding signal was 0.922 KA relative to UGCAUGU.

In the case of B15, the binding signal was 0.13 KA relative to UGCAUGU.

Consider B16, for which the binding signal is 1.29 KA relative to UGCAUGU.

Consider B17, for which the binding signal was 0.127 KA relative to UGCAUGU.

Turning to B18, the binding signal was 0.091 KA relative to UGCAUGU.

B19: the binding signal is 0.494 KA relative to UGCAUGU.

Consider B20, for which the binding signal was 0.251 KA relative to UGCAUGU.

As for B21, the binding signal was 0.421 KA relative to UGCAUGU.

Regarding B22, the binding signal was 0.0936 KA relative to UGCAUGU.

For B23, the binding signal was 0.0737 KA relative to UGCAUGU.

Take B24: the binding signal is 0.101 KA relative to UGCAUGU.

For B25, the binding signal is 0.133 KA relative to UGCAUGU.

Turning to B26, the binding signal is 0.119 KA relative to UGCAUGU.

B27: the binding signal is 0.137 KA relative to UGCAUGU.

On to B28, for which the binding signal was 0.163 KA relative to UGCAUGU.

Take B29: the binding signal was 0.146 KA relative to UGCAUGU.

Consider B30, for which the binding signal was 0.138 KA relative to UGCAUGU.

Turning to B31, the binding signal is 0.24 KA relative to UGCAUGU.

Consider B32, for which the binding signal was 0.692 KA relative to UGCAUGU.

Take B33: the binding signal was 0.565 KA relative to UGCAUGU.

Take B34: the binding signal is 0.233 KA relative to UGCAUGU.

As for B35, the binding signal is 0.935 KA relative to UGCAUGU.

Turning to B36, the binding signal was 0.155 KA relative to UGCAUGU.
